The full ranking holds about 39,000 sequences; the median of “fluorescence intensity (a.u.)” is about 4,300, and the highest 2% start at about 39,000. Many of the other results were omitted from the sample, so the highest values are more common in it than they were.
Target: T1, OsSMF1 (Oryza sativa, UniProt Q6ZLB0 1-436)
T1 sequence: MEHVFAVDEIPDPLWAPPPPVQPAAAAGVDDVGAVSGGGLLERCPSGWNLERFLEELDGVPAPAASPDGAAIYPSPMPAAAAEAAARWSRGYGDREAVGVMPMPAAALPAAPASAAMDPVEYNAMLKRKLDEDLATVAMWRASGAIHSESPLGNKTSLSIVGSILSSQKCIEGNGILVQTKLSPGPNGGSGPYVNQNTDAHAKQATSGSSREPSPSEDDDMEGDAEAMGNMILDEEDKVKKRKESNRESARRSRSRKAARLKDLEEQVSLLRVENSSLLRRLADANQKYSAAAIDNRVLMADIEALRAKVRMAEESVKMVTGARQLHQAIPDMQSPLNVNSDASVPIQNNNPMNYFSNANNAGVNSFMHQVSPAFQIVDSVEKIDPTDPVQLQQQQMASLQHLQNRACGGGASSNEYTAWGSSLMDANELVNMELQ
Test: protein-binding microarray (RPBM); PBS, 2% BSA, 51.3 ng/ul salmon testes DNA, 50 uM zinc acetate, 200 nM TF, 25 C, 1 h; high values mean tight binding
Conditions: protein: recombinant; tags: N-terminal polyhistidine and DsRed monomer fusion (pET32a); chain copies: 2; label: CyDye5-dUTP incorporated in the synthesized complementary strand; 3' TTTTT single-stranded linker to array surface; dsDNA, one strand shown
Summary of the method: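 The binding signal is fluorescence intensity per array feature (arbitrary units). Readings came from an Axon 4000B scanner after a washed, 2% BSA-blocked, double-stranded custom Agilent array had been incubated for 1 h at 25 °C with 200 nM protein and 50 µM zinc acetate. The protein was a Ni–NTA-purified transcription factor fused N-terminally to polyhistidine and DsRed, expressed in E. coli BL21-CodonPlus.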

Sequence	binding signal
CTTATCAAGACTCGTGGCGTGGAAAGCTTTACAGGTGAGGCGGAGTCACCTAGTGCAG	4710 fluorescence intensity (a.u.)
GCTGCTCTCTCTCTCTCTCTCTCCCATCTCGTCCTCGCTTCGGAGTCACCTAGTGCAG	19400 fluorescence intensity (a.u.)
TATGAAACCTGAAAACAACTTAACACGGGTGTCCTTCGTCCGGAGTCACCTAGTGCAG	17500 fluorescence intensity (a.u.)
GCCACCGCCGCGGGCGCGGCCCCGGCCCCGGCCCCGGCCGCGGAGTCACCTAGTGCAG	3390 fluorescence intensity (a.u.)
TAATAAGAGGCTGTAAGTCGGCTAAATGCTGAGGTGGAGGCGGAGTCACCTAGTGCAG	8660 fluorescence intensity (a.u.)
ATTAGATTTACCGCAAACAATGACGTCCTCCCTGCCTGGACGGAGTCACCTAGTGCAG	4900 fluorescence intensity (a.u.)
CTAATTGAAATCACAAATGCTGAGTTGCTGACATGCACCACGGAGTCACCTAGTGCAG	4570 fluorescence intensity (a.u.)
TCGCACCAAGAATTGTTCACCTACCTTCAAAGTTCCAACACGGAGTCACCTAGTGCAG	63300 fluorescence intensity (a.u.)
TATTTTATATTAGTGTTCAAACGTTCGATGTGACATGTGTCGGAGTCACCTAGTGCAG	3930 fluorescence intensity (a.u.)
ACTGGCTTCAATTTATCTATAGCTAATCTAATAGCTAATTCGGAGTCACCTAGTGCAG	33900 fluorescence intensity (a.u.)
AGTGCTTTATCACACAGAATCAATACCCAAGAAGCATATGCGGAGTCACCTAGTGCAG	41000 fluorescence intensity (a.u.)
AGCGGCAGTAGCAAGGGAGCTAGGCCCCGAAGGAAAACCGCGGAGTCACCTAGTGCAG	46000 fluorescence intensity (a.u.)
ATTTATCATTATTAACTAATAATAACATTGATGTAATTAACGGAGTCACCTAGTGCAG	3400 fluorescence intensity (a.u.)
TGTTCATAAAAGTAAATGTGCGTGCGTGATTGTATTGTATCGGAGTCACCTAGTGCAG	12500 fluorescence intensity (a.u.)
TTGTCGCAGGTTGCTGACTGTTCCTCGAGGGAGTTCTCGGCGGAGTCACCTAGTGCAG	6980 fluorescence intensity (a.u.)
TCCAAGAAAGAAAGGAGAATTATCCGGCAGTTTCAGAGGTCGGAGTCACCTAGTGCAG	22200 fluorescence intensity (a.u.)
CCGCCGTGAAGCACACCACCACCAACCCCATCGCTCCCTCCGGAGTCACCTAGTGCAG	64500 fluorescence intensity (a.u.)
CCAGCATCGCCGGCAGATCCACGTCGAGCATCGCGGCAGGCGGAGTCACCTAGTGCAG	5190 fluorescence intensity (a.u.)
GCTGCCAGCGCCGCCGCCACCTGTGTCGGCACGCGAGCGCCGGAGTCACCTAGTGCAG	3350 fluorescence intensity (a.u.)
CCAAAATGAGTTGAAATGAATTTTGTATGCATTTTATAAACGGAGTCACCTAGTGCAG	6000 fluorescence intensity (a.u.)
AACCTGCTGTCCACTACAACGTCACATTTCAACAAATCCACGGAGTCACCTAGTGCAG	34200 fluorescence intensity (a.u.)
TCTACTCCTAAATCCACATCATCTTTAGCAAAAGCAACAACGGAGTCACCTAGTGCAG	4670 fluorescence intensity (a.u.)
TGTCATAAATTGTACCGACATGATACACATGTCCGATACTCGGAGTCACCTAGTGCAG	39400 fluorescence intensity (a.u.)

Sequence	binding signal
AGTGCCTATGTGGCGTTGACGTGGCGCTTACGTGGCAATTCGGAGTCACCTAGTGCAG	27500 fluorescence intensity (a.u.)
GATCTAGCCGACTCGATCCCGCCGATGACGATTCCATCCCCGGAGTCACCTAGTGCAG	39300 fluorescence intensity (a.u.)
TCAGCTGGCATGCATGGCAACATATATATGGCTGGAAGTACGGAGTCACCTAGTGCAG	40000 fluorescence intensity (a.u.)
AAATCCGCCCTCGCCTCGCCCCGATCGATCCCCTCGATTCCGGAGTCACCTAGTGCAG	3810 fluorescence intensity (a.u.)
CATATATATCTGACTAAAACGGTATATGTTGCACGTAGTGCGGAGTCACCTAGTGCAG	3360 fluorescence intensity (a.u.)
CTGTAGCAAATTAGAAGCAAAAGTGTTAGTTCAAATTGTGCGGAGTCACCTAGTGCAG	3320 fluorescence intensity (a.u.)
TTCAAATGCCACCTAAGCGCCACGTCAACCCCATAGACTGCGGAGTCACCTAGTGCAG	39500 fluorescence intensity (a.u.)
TGTATGGGCCTTACGTCAGCACGGCCCAGTTGCTGGTTTTCGGAGTCACCTAGTGCAG	17700 fluorescence intensity (a.u.)
CAAAGGAACACATCTGGGTCATCAGACAACTCAATAGAGTCGGAGTCACCTAGTGCAG	43000 fluorescence intensity (a.u.)
AAAAGATTCGTCTCGCAATTTACACGTAACCTGTGTAATTCGGAGTCACCTAGTGCAG	7350 fluorescence intensity (a.u.)
TATGTAGTACCACCCTGGTGTCACACATGTACCACTTGGTCGGAGTCACCTAGTGCAG	3910 fluorescence intensity (a.u.)
TTAGTTGTTCTTGTTCTCTTGGTTGGGACGTGGAGAGTTGCGGAGTCACCTAGTGCAG	3440 fluorescence intensity (a.u.)
CGTCGATGGCGTGCGTGAGAGCCTCCACGCCTTGCTGCCGCGGAGTCACCTAGTGCAG	4660 fluorescence intensity (a.u.)
GATCGAGCGGCAGGCCAGCAGTAACCTGGCCGAGAAGTTGCGGAGTCACCTAGTGCAG	64500 fluorescence intensity (a.u.)
CACCCATCTCCTTGCCGGCCTCTCCACCCCGCCTCTTTCGCGGAGTCACCTAGTGCAG	19000 fluorescence intensity (a.u.)
GACACCACCGCCGCCGCCGTCCTCGTCATCTCCAGATCGCCGGAGTCACCTAGTGCAG	9120 fluorescence intensity (a.u.)
TTTAATTCAAATGCCAGCTAAGCGCTACGTCAACCCTACACGGAGTCACCTAGTGCAG	15500 fluorescence intensity (a.u.)
AGCTGGCGGCTGGCGGGTGGTGGTGGTGGCTGGCGGCGGGCGGAGTCACCTAGTGCAG	4500 fluorescence intensity (a.u.)
GAGCGCGGAAGCCGGCGGCGGCCGTACGTGTTCGGCCGGCCGGAGTCACCTAGTGCAG	3410 fluorescence intensity (a.u.)
GTTGACGGGGTTTGTGAGGTGTGGCGGTGACTTGGAAAGACGGAGTCACCTAGTGCAG	3540 fluorescence intensity (a.u.)
GGGCAGATCCGGCGCCCGACGCCGGCGGATCCGCCGTCGTCGGAGTCACCTAGTGCAG	32500 fluorescence intensity (a.u.)
CTATGACGGGTCGAAAACGGAACCCGTCAAAGATGAGTTACGGAGTCACCTAGTGCAG	18300 fluorescence intensity (a.u.)
CTCCTCCCATGCGCCGCCACGTAGGATCGCGCGATCAGATCGGAGTCACCTAGTGCAG	10300 fluorescence intensity (a.u.)
